# In ChEMBL document CHEMBL3988442, “University of Dundee, Small-Polar-MMV Screening Library” (2021):
# Among all 69,000 compounds or so, about 1,000 (1.4%) showed an effect of 50% or more. The sample as a whole holds a higher share of strong results than the screen did.
# Tested on: Leishmania donovani
# Experiment: Leishmania intramacrophage assay
# Type: functional, organism-based
# Set-up: scale not given: in the data most compounds retested in dose-response had high values
structure (smiles),measurement,setting,value
Cc1ccc(-c2nc(CNC(C)CCO)[nH]c2-c2ccccn2)cc1 (stereo not given),Percent Effect,"30.3 µM, […]",67.9%
CN(C)S(=O)(=O)NCc1nc(-c2cccc(F)c2)c(-c2ccccn2)[nH]1,Percent Effect,"30.3 µM, […]",3.232%
COCC(C)NCc1nc(-c2ccc(C)cc2)c(-c2ccccn2)[nH]1 (stereo not given),Percent Effect,"30.3 µM, […]",71.58%
Cc1ccc(-c2nc(CNS(=O)(=O)N(C)C)[nH]c2-c2ccccn2)cc1,Percent Effect,"30.3 µM, […]",30.48%
Cc1cnn(CC(C)NCc2nc(-c3ccccn3)no2)c1 (stereo not given),Percent Effect,"30.3 µM, […]",2.286%
COCc1ccc(C(=O)N2CCOCC2c2ccc(C)o2)cc1 (stereo not given),Percent Effect,"30.3 µM, […]",18.1%
O=C(O)C(F)(F)F.c1ccc(C[C@H]2CN(C3CCOCC3)CC[C@H]2OCC2CC2)cc1,Percent Effect,"30.3 µM, […]",14.89%
O=C(COc1coc(CN2CCCCCC2)cc1=O)c1ccccc1,Percent Effect,"30 µM, 30.03 µM",12.38%
Cc1cc(C)c2c(NCC3(O)CCCCC3)ncnc2n1,Percent Effect,"30.3 µM, […]",-4.66%
CC(c1c(F)cccc1F)N1CCN(Cc2nccn2C)CC1 (stereo not given),Percent Effect,"30.3 µM, […]",28.44%
O=C(N1CCCC1)N1CCc2ncnc(C3CCOC3)c2CC1 (stereo not given),Percent Effect,"30 µM, 30.03 µM",-0.6847%
CCN1CC(C(=O)N(C)Cc2cc3cc(F)ccc3[nH]2)CC1=O (stereo not given),Percent Effect,"30.3 µM, […]",16.63%
CN(Cc1cc2cc(F)ccc2[nH]1)C(=O)C1CC(=O)N(C(C)(C)C)C1 (stereo not given),Percent Effect,"30.3 µM, […]",55.15%
CN(Cc1cc2cc(F)ccc2[nH]1)C(=O)C1CC(=O)N(C2CC2)C1 (stereo not given),Percent Effect,"30.3 µM, […]",14.52%
COC(=O)c1ccc(F)c(Cn2nc(C)cc2C)c1,Percent Effect,"30.3 µM, […]",38.02%
O=S(=O)(NC(CO)Cc1c[nH]c2ccccc12)c1cncc(F)c1 (stereo not given),Percent Effect,"30.3 µM, […]",19.78%
Cc1ccc(C(=O)N2CCc3c(COCC4CC4)cncc3C2)o1,Percent Effect,"30.3 µM, […]",-21.23%
COCc1nc(CNc2cccc(-c3nc(C)c(C)o3)c2)cs1,Percent Effect,"30.3 µM, […]",3.012%
COCc1nc(CNc2cccc(-c3csc(C)n3)c2)cs1,Percent Effect,"30.3 µM, […]",-17.78%
COCc1nc(CNc2cccc(-c3ncon3)c2)cs1,Percent Effect,"30.3 µM, […]",70.63%
N#Cc1nccnc1NC1CCN(c2ccccc2Br)C1 (stereo not given),Percent Effect,"30.3 µM, […]",-7.134%
OCCN1CCC(CNCc2ccc(N3CCCCC3)cc2)CC1,Percent Effect,"30.3 µM, […]",79.78%
N#Cc1ccc(CNCC2CCN(CCO)CC2)cc1,Percent Effect,"30 µM, 30.03 µM",18.87%
Cc1ncccc1CNCC1CCN(CCO)CC1,Percent Effect,30 µM,29.11%
OCCN1CCC(CNCc2cn(-c3ccccc3)nn2)CC1,Percent Effect,"30.3 µM, […]",-6.29%
CS(=O)(=O)c1ccc(CNCC2CCN(CCO)CC2)cc1,Percent Effect,"30 µM, 30.03 µM",7.016%
OCCN1CCC(CNCc2ccc(Br)cc2)CC1,Percent Effect,"30.3 µM, […]",77.88%
Cc1ccc(CNCC2CCN(CCO)CC2)cc1,Percent Effect,"30.3 µM, […]",-12.85%
CCc1ccc(CNCC2CCN(CCO)CC2)cc1,Percent Effect,"30.3 µM, […]",73.93%
NC(=O)c1ccc(CNCC2CCN(CCO)CC2)cc1,Percent Effect,"30.3 µM, […]",-0.3402%
Cn1cc(CC2CC(=O)N(Cc3ccccc3OC(F)F)C2=O)cn1 (stereo not given),Percent Effect,"30.3 µM, […]",7.915%
Cl.NC1CCN(C(=O)c2c(F)cccc2Br)CC1,Percent Effect,"30.3 µM, […]",2.162%
COc1ccc([C@@H]2CN(c3cnccn3)C[C@H]2N(C)C)cc1,Percent Effect,"30.3 µM, […]",-8.819%
CC(C)Cn1cc(NC(=O)NC(C)(C)c2nccs2)cn1,Percent Effect,"30.3 µM, […]",-3.295%
CCN(CC1CN(Cc2nccn2CC)CCO1)c1cccnn1 (stereo not given),Percent Effect,"30.3 µM, […]",7.569%
CCS(=O)(=O)N1CCC(NC(=O)c2cc(C(C)C)ccc2O)CC1,Percent Effect,30 µM,11.27%
CC(=O)N1CCC1c1cc(N2CCNC(=O)C2)nc(C)n1 (stereo not given),Percent Effect,"30.3 µM, […]",23.92%
Cc1cnc(CN2CCCC(c3cc(C(N)=O)[nH]n3)C2)o1 (stereo not given),Percent Effect,"30 µM, 30.03 µM",5%
c1ccc(-c2nnc(CN3CCOC(Cn4cccn4)C3)o2)cc1 (stereo not given),Percent Effect,30 µM,14.93%
Cc1ccc(CN2Cc3c(cnn3C)C(COCC3CC3)C2)s1 (stereo not given),Percent Effect,"30.3 µM, […]",92.44%
Cn1ncc2c1CN(Cc1ccc(F)cc1)CC2COCC1CC1.O=C(O)C(F)(F)F.O=C(O)C(F)(F)F (stereo not given),Percent Effect,"30.3 µM, […]",51.09%
Cc1ccc(CN2Cc3nnn(C)c3C(COCC3CC3)C2)s1.O=C(O)C(F)(F)F (stereo not given),Percent Effect,"30.3 µM, […]",19.91%
Cn1ncc2c1CN(Cc1ccccc1F)CC2COCC1CC1.O=C(O)C(F)(F)F.O=C(O)C(F)(F)F (stereo not given),Percent Effect,"30.3 µM, […]",24.46%
Cn1ncc2c1CN(Cc1cccnc1)CC2COCC1CC1.O=C(O)C(F)(F)F.O=C(O)C(F)(F)F.O=C(O)C(F)(F)F (stereo not given),Percent Effect,"30 µM, 30.03 µM",26.28%
Cn1cc(CN2Cc3c(cnn3C)C(COCC3CC3)C2)cn1.O=C(O)C(F)(F)F.O=C(O)C(F)(F)F (stereo not given),Percent Effect,"30.3 µM, […]",-2.121%
CNC(=O)[C@H]1C[C@@H]2CN(S(=O)(=O)c3ccc(C)cc3)C[C@@H]2N1C.O=C(O)C(F)(F)F,Percent Effect,"30.3 µM, […]",7.67%
CC(=O)Nc1nc(-c2ccc(F)cc2)c[nH]1,Percent Effect,"30.3 µM, […]",-6.024%
NCCC(=O)N1CCC2(CC1)CN(C(=O)Cc1ccc(Cl)cc1)CCO2,Percent Effect,"30.3 µM, […]",-0.5643%
CN1CC(=O)N(c2ccsc2)CC12CCN(S(C)(=O)=O)C2.O=C(O)C(F)(F)F (stereo not given),Percent Effect,"30 µM, 30.03 µM",2.434%
COCCN1C[C@H]2[C@@H](C1)N(Cc1ccc(C)o1)CC[C@H]2OC,Percent Effect,"30 µM, 30.03 µM",22.66%
COCCN1C[C@@H]2[C@@H](OC)CCN(Cc3ccc(C)o3)[C@@H]2C1.O=C(O)C(F)(F)F.O=C(O)C(F)(F)F,Percent Effect,"30.3 µM, […]",53%
COCCN1C[C@@H]2[C@@H](OC)CCN(Cc3ccco3)[C@@H]2C1.O=C(O)C(F)(F)F.O=C(O)C(F)(F)F,Percent Effect,"30.3 µM, […]",5.523%
CC(c1ccccn1)N(C)Cc1ccc(CCC(C)(C)O)cc1 (stereo not given),Percent Effect,"30.3 µM, […]",34.83%
C/C(=C\c1ccco1)CN(C)C(C)c1ccccn1 (stereo not given),Percent Effect,"30.3 µM, […]",72.9%
CCC(CO)N(C/C(C)=C/c1ccco1)Cc1ccccn1 (stereo not given),Percent Effect,"30.3 µM, […]",3.364%
O=C(c1cscn1)N1CCCCC1c1nc2cc(F)ccc2[nH]1 (stereo not given),Percent Effect,"30.3 µM, […]",28.33%
CCS(=O)(=O)NCCCNCc1c(C)nn(C)c1N(C)C,Percent Effect,30 µM,-21.2%
O=C(O)C(F)(F)F.O=C1CC(c2ccccc2)C2(CCN(CC3CC3)CC2)N1 (stereo not given),Percent Effect,"30 µM, 30.03 µM",17.34%
CCc1nc(C2CCCN2C(=O)Cc2cccs2)no1 (stereo not given),Percent Effect,30 µM,2.577%
Cc1cc(S(=O)(=O)NCC(C)(C)N)c(F)cc1F.Cl,Percent Effect,"30.3 µM, […]",25.52%
CCOc1nc2cnccc2n(CC(=O)NCc2ccco2)c1=O,Percent Effect,"30.3 µM, […]",-11.31%
CCCc1nc(NCCc2ccccc2)c2c(n1)c(C)nn2CC,Percent Effect,"30.3 µM, […]",98.89%
CCCc1nc(NCCCn2cccn2)c2c(n1)c(C)nn2CC,Percent Effect,"30.3 µM, […]",56.39%
CCc1nc(NCCCn2cccn2)c2c(n1)c(C)nn2CC,Percent Effect,"30.3 µM, […]",-48.93%
CCn1nc(C)c2nc(C)nc(NCCCn3cccn3)c21,Percent Effect,"30.3 µM, […]",-10.11%
CCCc1nc(NCCCOCC)c2c(n1)c(C)nn2CC,Percent Effect,"30.3 µM, […]",51.09%
CCCc1nc(NCCOC)c2c(n1)c(C)nn2CC,Percent Effect,"30.3 µM, […]",9.64%
CCCc1nc(NCCCOC)c2c(n1)c(C)nn2CC,Percent Effect,"30.3 µM, […]",-43.63%
CCn1nc(C)c2nc(C)nc(NCCc3ccccc3)c21,Percent Effect,"30.3 µM, […]",36.57%
CCCc1nc(NCCCO)c2c(n1)c(C)nn2CC,Percent Effect,"30 µM, 30.03 µM",3.921%
CCCNC(=O)CSCc1ccc(S(=O)(=O)N(C)C)o1,Percent Effect,"30.3 µM, […]",6.939%
Nc1nc2c(c(NCC(c3cccnc3)N3CCOCC3)n1)CCNC2 (stereo not given),Percent Effect,"30.3 µM, […]",45.62%
CCC(Nc1nnnn1-c1ccccc1)C(=O)NCc1cccs1 (stereo not given),Percent Effect,"30.3 µM, […]",14.73%
Cc1cnc(C(=O)N2Cc3ncn(C)c3C(COCC(C)C)C2)cn1.O=C(O)C(F)(F)F (stereo not given),Percent Effect,"30.3 µM, […]",30.84%
CN(CCc1noc(C2CC2)n1)C(=O)C1(N2CCCC2)CCCC1,Percent Effect,"30.3 µM, […]",28.86%
Cc1cc(NC(=O)NCCc2cccs2)n(C)n1,Percent Effect,"30 µM, 30.03 µM",-9.195%
O=C(CN1CCCS1(=O)=O)NCCOc1ccc2c(c1)CCC2,Percent Effect,"30 µM, 30.03 µM",22.18%
CCc1nc(C2CCCN2c2ncc(C(N)=O)cc2Cl)no1 (stereo not given),Percent Effect,"30.3 µM, […]",-6.943%
Cc1cccnc1NCCNC(=O)c1cnc(-c2ccccn2)nc1O,Percent Effect,"30.3 µM, […]",81.9%
Cc1nc(-c2ncc(C(=O)NCCNc3ncccc3C)c(O)n2)cs1,Percent Effect,"30.3 µM, […]",28.4%
Cc1cccnc1NCCNC(=O)c1cnc(-c2cccs2)nc1O,Percent Effect,"30.3 µM, […]",22.97%
O=C(c1occc1CN1C(=O)Cc2ccccc21)N1CCCCCC1,Percent Effect,"30.3 µM, […]",31.83%
Cc1cc(NC(=O)c2ccccc2Br)n(C)n1,Percent Effect,"30.3 µM, […]",-1.29%
CC(C)Oc1cccc(CN2CCC(c3n[nH]c4ncccc34)CC2)c1,Percent Effect,"30.3 µM, […]",-3.157%
CC(C)Oc1cccc(CN2CCC(C(C)N3CCOCC3)CC2)c1 (stereo not given),Percent Effect,"30.3 µM, […]",60.52%
CC(C1CCN(Cc2cccc(OC(F)F)c2)CC1)N1CCOCC1 (stereo not given),Percent Effect,"30.3 µM, […]",37.87%
CC(C1CCN(Cc2ccccc2OC(F)F)CC1)N1CCOCC1 (stereo not given),Percent Effect,"30.3 µM, […]",38.92%
CC(C1CCN(Cc2ccc(OC(F)F)cc2)CC1)N1CCOCC1 (stereo not given),Percent Effect,"30.3 µM, […]",57.26%
CC(C1CCN(Cc2ccc(N(C)C)nc2)CC1)N1CCOCC1 (stereo not given),Percent Effect,"30.3 µM, […]",35.27%
CN1CCN(C(=O)c2n[nH]c3c2CN(C2CCOC2)CC3)CC1 (stereo not given),Percent Effect,"30.3 µM, […]",7.447%
CCc1c(C)sc2c1c(N)nc(=O)n2CCN1CCCCC1,Percent Effect,"30.3 µM, […]",45.7%
OC(CN1CCC(c2ccn[nH]2)CC1)c1ccccc1F (stereo not given),Percent Effect,30 µM,30.71%
COC[C@@]12CCC[C@@H]1CN(C(=O)COC1CCCC1)C2,Percent Effect,"30.3 µM, […]",36.81%
CCOC1COC2(CCN(Cc3cccc(F)c3)CC2)C1.O=C(O)C(F)(F)F (stereo not given),Percent Effect,"30 µM, 30.03 µM",37.88%
CN(C)C(=O)COC1COC2(CCN(c3cccc(F)c3)CC2)C1.O=C(O)C(F)(F)F (stereo not given),Percent Effect,"30.3 µM, […]",52.62%
CN(C)C(=O)COC1COC2(CCN(c3ncccn3)CC2)C1 (stereo not given),Percent Effect,"30.3 µM, […]",64.89%
CN(C)C(=O)CO[C@H]1CO[C@@]2(CCN(Cc3ccoc3)C2)C1,Percent Effect,"30.3 µM, […]",51.04%
Cc1ccc(N2CCC3(CC2)CC(OCC(=O)N(C)C)CO3)nn1 (stereo not given),Percent Effect,"30 µM, 30.03 µM",10.68%
CN(C)C(=O)CO[C@H]1CO[C@@]2(CCN(Cc3ccsc3)C2)C1.O=C(O)C(F)(F)F,Percent Effect,"30.3 µM, […]",39.07%
COc1ccccc1CN1CC[C@]2(C[C@@H](OCC(=O)N(C)C)CO2)C1.O=C(O)C(F)(F)F,Percent Effect,"30.3 µM, […]",48.44%
